{
  "source": "PubChem BioAssay AID602477",
  "about": "(National Center for Advancing Translational Sciences (NCATS), 2012)",
  "note": "Records with an inconclusive call do not appear. Active and inactive are the calls of the source. Calls follow the shape of the dose curve; as a rule, active = well fitted activation curve with a large enough effect; inconclusive = small, poorly fitted or top-dose-only effect; inactive = no such curve, though single readings can be large or run the other way.",
  "data": [
    {"experiment": "FLuc inhibitory activity for the follow-up compounds in a cell-based assay to assess the activity of miR-21", "settings": "HeLa miR-21-FLuc reporter, luciferase luminescence, 48 h; series mostly up to 38.3 µM", "excerpt": "NCGC Assay Overview: Firefly (Photinus pyralis) luciferase is one of the most commonly used transcriptional reporters. It is considered one of the more dynamically responsive reporters - that is, responsive to changes in reporter transcription - as it requires no post-translational modifications and is enzymatically active directly after protein synthesis (Wood, 1998). With no endogenous expression in mammalian cells and without the requirement of external excitation, it offers very little background signal, thus generally providing excellent signal to background for most assays. Previous profiling work to determine the prevalence of compounds that affect FLuc enzymatic activity (PubChem AID 411) identified that ~3% of the MLSMR library (then at ~72K) inhibited FLuc (Auld et al., 2008). […] Of the compounds identified in this profile that inhibited FLuc, 151 compounds were selected for further analysis, in an effort to better understand their mode of inhibiting FLuc. The assay described here was to determine the activity of the compounds in a cell-based firefly luciferase reporter gene assay originally designed to identify antagonists of miR-21. Compounds that inhibit miR-21 or compounds that stabilize FLuc intracellularly are identified as active compounds in the assay.\nNCGC Assay Protocol Summary: Reagents: In-house detection reagent: 300mM Tris-HCl, 300mM Trizma base, 300mM MgCl, 1% Triton-X100, 5mM DTT, 500uM Coenzyme A trilithium salt (Sigma #C3019),450uM ATP (Sigma #A7699), 1mM D-luciferin sodium salt monohydrate (Biosynth #L8240) HeLa cells stably expressing firefly luciferase (FLuc) under the control of a CMV promoter (upstream) and a miR-21 binding sequence directly downstream of the gene. These cells endogenously express miR-21. Control compounds used were two known firefly luciferase inhibitors (3-(5-(3-chlorophenyl)-1,2,4-oxadiazol-3-yl)benzoic acid and 5-(2-fluorophenyl)-3-phenyl-1,2,4-oxadiazole), and DMSO. Assay Summary: 6uL of HeLa miR-21-FLuc cells in assay buffer (DMEM, Invitrogen #21063-029; 10% FBS, HyClone #SH30071.03) were dispensed at 2000cells/well (3.3 x 10^5 cells/mL) into Greiner solid-white TC-treated 1536-well plates using a Multidrop Combi (Thermo Fisher Scientific). Plates were incubated for one hour at 37 degree Celsius, 95% humidity, 5% CO2. These assay plates were then treated with 23nL of compound or DMSO using a Kalypsys pin tool, which allows for delivery of a 12-point titration of each compound to the assay plate, with a final compound concentration ranging from approximately ~38uM to 0.2nM. Assay plates were then incubated for 48 hours. After incubation, plates were allowed to come to RT for one hour prior to delivery of 3uL of 3X luciferase detection reagent. After a 15 minute incubation to allow for cell lysis, luciferase activity was measured using a ViewLux CCD imager (PerkinElmer), with an average exposure time of 2-12 seconds.", "values": [
      {"smiles": "Cc1ccc(C(=O)O/N=C(\\N)c2ccccn2)cc1", "Potency": "0.2 µM (active)"},
      {"smiles": "Cc1ccc2nc(-c3ccc(NC(=O)CN4CCN(C(=O)c5ccco5)CC4)cc3)sc2c1", "Potency": "4.49 µM (active)"},
      {"smiles": "NC(=O)Cc1ccc2sc(-c3ccccc3)nc2c1", "Potency": "1.26 µM (active)"},
      {"smiles": "COc1ccc2nc(NC(=O)c3ccco3)sc2c1", "Potency": "0.1 µM (active)"},
      {"smiles": "COc1ccc(CC(=O)Nc2ccc(-c3nc4ccccc4s3)c(C)c2)cc1", "Potency": "14.2 µM (active)"},
      {"smiles": "CCOc1ccc2nc(NC(=O)c3ccccc3)sc2c1", "Potency": "0.1 µM (active)"},
      {"smiles": "CCOc1ccc(C(=O)Nc2cccc(C(=O)O)c2)cc1Cl", "Potency": "0.356 µM (active)"},
      {"smiles": "O=C(Nc1ccccc1C(=O)O)c1cc(S(=O)(=O)Nc2ccccc2)ccc1Cl", "Potency": "inactive"},
      {"smiles": "Cc1c(NC(=O)c2cccs2)cccc1-c1nc2ccccc2s1", "Potency": "20 µM (active)"},
      {"smiles": "O=C(Nc1ccccc1C(=O)O)c1cccc(NC(=O)c2ccc(Br)o2)c1", "Potency": "inactive"},
      {"smiles": "O=C(Nc1ccccc1-c1nc2ccccc2s1)c1ccc(Br)o1", "Potency": "22.5 µM (active)"},
      {"smiles": "Nc1ccccc1-c1nc2ccccc2s1", "Potency": "3.18 µM (active)"},
      {"smiles": "COc1ccc(Br)cc1C(=O)Nc1ccc(C(=O)O)cc1", "Potency": "7.98 µM (active)"},
      {"smiles": "O=C(Nc1ccccc1C(=O)O)c1cccc(C(=O)Nc2ccccc2C(=O)O)c1", "Potency": "inactive"},
      {"smiles": "CN=c1scc(-c2ccccc2F)n1/N=C/c1ccc[nH]1", "Potency": "inactive"},
      {"smiles": "O=S(=O)(c1ccc(-c2nc3ccccc3s2)cc1)N1CCCC1", "Potency": "2 µM (active)"},
      {"smiles": "COc1c(C)cccc1C(=O)Nc1ccc(-c2nc3ccccc3s2)c(Cl)c1", "Potency": "22.5 µM (active)"},
      {"smiles": "O=C(O)c1cccc(NC(=O)c2ccc(COc3ccc(Cl)cc3)cc2)c1", "Potency": "12.6 µM (active)"},
      {"smiles": "Cc1c(NC(=O)C(C)(C)C)cccc1-c1nc2ccccc2s1", "Potency": "10 µM (active)"},
      {"smiles": "CCOc1c(Cl)cc(C(=O)Nc2ccccc2C(=O)O)cc1Cl", "Potency": "5.04 µM (active)"},
      {"smiles": "O=C(Cc1ccccc1)Nc1ccc(C(=O)Nc2ccccc2C(=O)O)cc1", "Potency": "inactive"},
      {"smiles": "CCn1c(C)nc2cc(-c3nc4n(n3)Cc3ccccc3-4)ccc21", "Potency": "0.1 µM (active)"},
      {"smiles": "COc1cccc(-c2nc3ccccc3s2)c1", "Potency": "0.252 µM (active)"},
      {"smiles": "COc1ccc(-c2nc3ccccc3s2)cc1O", "Potency": "1.79 µM (active)"},
      {"smiles": "COc1ccc2nc(NC(=O)c3nc(S(=O)(=O)Cc4ccc(C)cc4)ncc3Cl)sc2c1", "Potency": "2.52 µM (active)"},
      {"smiles": "COc1ccc2nc(NC(=O)c3ccc([N+](=O)[O-])o3)sc2c1", "Potency": "4.49 µM (active)"},
      {"smiles": "O=C(COC(=O)c1ccccc1[N+](=O)[O-])c1ccc2c(c1)OCO2", "Potency": "5.04 µM (active)"},
      {"smiles": "Nc1ccc2nc(-c3ccccc3)sc2c1", "Potency": "0.0634 µM (active)"},
      {"smiles": "CCc1noc(C)c1C(=O)Nc1nc2ccc(OC)cc2s1", "Potency": "12.6 µM (active)"},
      {"smiles": "Cc1ccc(S(=O)(=O)N2CCOCC2)cc1C(=O)Nc1ccccc1C(=O)O", "Potency": "inactive"},
      {"smiles": "Cc1ccc(S(=O)(=O)N2CCN(C(=O)c3ccccc3-c3nc4ccccc4s3)CC2)c(C)c1", "Potency": "20 µM (active)"},
      {"smiles": "COc1ccc(C(=O)Nc2nc3ccc(OC)cc3s2)cc1", "Potency": "2.83 µM (active)"},
      {"smiles": "O=C(Nc1ccccc1C(=O)O)c1cc(S(=O)(=O)Nc2cccc(F)c2)ccc1Cl", "Potency": "inactive"},
      {"smiles": "CC(C)CC(=O)Nc1cccc(C(=O)Nc2ccccc2C(=O)O)c1", "Potency": "inactive"},
      {"smiles": "O=C(Nc1ccccc1C(=O)O)c1cccc(NC(=O)c2ccccc2Br)c1", "Potency": "inactive"},
      {"smiles": "COc1ccc2nc(NC(=O)c3cnccn3)sc2c1", "Potency": "0.2 µM (active)"},
      {"smiles": "O=C(O)c1cccc(NC(=O)c2cccc(S(=O)(=O)N3CCc4ccccc4C3)c2)c1", "Potency": "inactive"},
      {"smiles": "Cc1ccc(C(=O)Nc2cccc(C(=O)O)c2)cc1S(=O)(=O)N1CCOCC1", "Potency": "12.6 µM (active)"},
      {"smiles": "CC(C)(C)C(=O)Nc1ccc(-c2nc3ccccc3s2)cc1", "Potency": "inactive"},
      {"smiles": "COc1ccc(C(=O)Nc2ccccc2C(=O)Nc2ccccc2C(=O)O)cc1", "Potency": "8.95 µM (active)"}
    ]}
  ]
}
